This note sets out measurements from the supplement of paper PMC12645437, “Orthogonal IMiD-Degron Pairs Induce Selective Protein Degradation in Cells” (ACS Chemical Biology, 2025).

Over roughly 8,300 sequences, “log2 fold change of degron read counts, EGFP-low vs EGFP+ sorted cells (limma voom), compound-induced degradation” has its median near -1.1; the highest 2% begin near 3.2. Only a selection was taken, and the highest values are over-represented in it overall.

For this experiment, the target named is T1, CRBN, Q96SW2.
T1 chain: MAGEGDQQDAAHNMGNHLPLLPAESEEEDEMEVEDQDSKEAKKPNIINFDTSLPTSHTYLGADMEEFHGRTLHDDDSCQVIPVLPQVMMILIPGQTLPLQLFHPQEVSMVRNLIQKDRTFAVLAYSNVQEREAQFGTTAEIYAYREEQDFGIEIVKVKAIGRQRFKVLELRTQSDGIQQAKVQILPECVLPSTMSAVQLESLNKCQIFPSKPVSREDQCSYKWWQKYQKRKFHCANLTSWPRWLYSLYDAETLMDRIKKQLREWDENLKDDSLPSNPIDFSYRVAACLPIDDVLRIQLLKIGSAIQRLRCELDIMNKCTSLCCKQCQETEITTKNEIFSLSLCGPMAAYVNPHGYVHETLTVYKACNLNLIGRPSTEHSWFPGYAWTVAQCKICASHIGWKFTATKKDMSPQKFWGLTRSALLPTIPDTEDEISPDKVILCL
Briefly: log2 fold change of degron read counts, EGFP-low vs EGFP+ sorted cells (limma voom), compound-induced degradation; higher = more compound-induced degradation of the degron-EGFP fusion; degrons are variants of IKZF1/3 zinc finger 2; compound dose not given here. To be noted: Jurkat, 18 h.

Where [1] appears, read: compound: compound 19 (5-tert-butyl-thalidomide).
[2] abbreviates: compound: compound 22 (5-morpholino-thalidomide).
Where [3] appears, read: compound: compound 33 (diphenyl IMiD analogue).
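Also: pooled lentiviral library of zinc finger degron-EGFP fusions in mCherry-positive Jurkat cells, FACS-sorted after compound exposure, with degron abundance counted by next-generation sequencing.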

B1: 46F_47F_49N_50Q_52G_53H_54L_55F_67L_, Q9UKT9 (peptide)
chain: FFCNQCGHLFTQKGNLLRHIKL
Consider B1, for which the “log2 fold change of degron read counts” value was -1.66 under setting [1], -2.07 under setting [2], -1.87 under setting [3] and -1.3 (compound: thalidomide).

B2: 46F_47S_49D_50I_52G_53A_54A_55F_67L_, Q9UKT9 (peptide)
chain: FSCDICGAAFTQKGNLLRHIKL
Take B2: the “log2 fold change of degron read counts” value reads like this: under setting [1], 2.34; under setting [2], 2.19; under setting [3], 1.4; (compound: thalidomide) 0.487.

B3: 46F_47W_49P_50I_52G_53A_54Q_55F_67L_, Q9UKT9 (peptide)
chain: FWCPICGAQFTQKGNLLRHIKL
On to B3, for which the “log2 fold change of degron read counts” value reads like this: under setting [1], 3.01; under setting [2], 3.69; under setting [3], 2.52; (compound: thalidomide) 1.76.

B4: 46F_47E_49P_50I_52G_53A_54Q_55F_67L_, Q9UKT9 (peptide)
chain: FECPICGAQFTQKGNLLRHIKL
On to B4, for which the “log2 fold change of degron read counts” value runs as follows: under setting [1], -0.254; under setting [2], -0.469; under setting [3], 2.11; (compound: thalidomide) 2.88.

B5: 46F_47A_49P_50I_52G_53A_54Q_55F_67L_, Q9UKT9 (peptide)
chain: FACPICGAQFTQKGNLLRHIKL
Regarding B5, the “log2 fold change of degron read counts” value by setting is: under setting [1], 3.33; under setting [2], 2.33; under setting [3], 1.68; (compound: thalidomide) 1.29.

B6: 46F_47Y_49P_50I_52G_53A_54Q_55F_67L_, Q9UKT9 (peptide)
chain: FYCPICGAQFTQKGNLLRHIKL
On to B6, for which the “log2 fold change of degron read counts” value is, setting by setting: under setting [1], 3.2; under setting [2], 3.56; under setting [3], 2.65; (compound: thalidomide) 1.7.

B7: 46F_47K_49P_50I_52G_53A_54Q_55F_67L_, Q9UKT9 (peptide)
chain: FKCPICGAQFTQKGNLLRHIKL
On to B7, for which the “log2 fold change of degron read counts” value under setting [1] was -0.0361, the “log2 fold change of degron read counts” value under setting [2] was -1.47, the “log2 fold change of degron read counts” value under setting [3] was -1.09 and the “log2 fold change of degron read counts” value (compound: thalidomide) is 0.0895.

B8: 46F_47V_49P_50I_52G_53A_54Q_55F_67L_, Q9UKT9 (peptide)
chain: FVCPICGAQFTQKGNLLRHIKL
For B8, the “log2 fold change of degron read counts” value reads like this: under setting [1], 0.269; under setting [2], 3.03; under setting [3], 2.65; (compound: thalidomide) 2.8.

B9: 46F_47R_49P_50I_52G_53A_54Q_55F_67L_, Q9UKT9 (peptide)
chain: FRCPICGAQFTQKGNLLRHIKL
Take B9: the “log2 fold change of degron read counts” value reads like this: under setting [1], -0.000477; under setting [2], 0.626; under setting [3], 1.17; (compound: thalidomide) 1.41.

B10: 46F_47M_49P_50I_52G_53A_54Q_55F_67L_, Q9UKT9 (peptide)
chain: FMCPICGAQFTQKGNLLRHIKL
As to B10, the “log2 fold change of degron read counts” value was found to be 0.245 under setting [1], 1.26 under setting [2], 2.62 under setting [3] and 1.97 (compound: thalidomide).

B11: 46F_47I_49P_50I_52G_53A_54Q_55F_67L_, Q9UKT9 (peptide)
chain: FICPICGAQFTQKGNLLRHIKL
For B11, the “log2 fold change of degron read counts” value reads like this: under setting [1], -0.147; under setting [2], 2.86; under setting [3], 2.84; (compound: thalidomide) 2.97.

B12: 46F_47S_49P_50I_52G_53A_54Q_55F_67L_, Q9UKT9 (peptide)
chain: FSCPICGAQFTQKGNLLRHIKL
B12: the “log2 fold change of degron read counts” value by setting is: under setting [1], 2.37; under setting [2], 2.25; under setting [3], 1.87; (compound: thalidomide) 1.54.

B13: 46F_47T_49P_50I_52G_53A_54Q_55F_67L_, Q9UKT9 (peptide)
chain: FTCPICGAQFTQKGNLLRHIKL
For B13, the “log2 fold change of degron read counts” value by setting is: under setting [1], 0.221; under setting [2], 2.57; under setting [3], 2.32; (compound: thalidomide) 3.06.

B14: 46F_47F_49P_50I_52G_53A_54Q_55F_67L_, Q9UKT9 (peptide)
chain: FFCPICGAQFTQKGNLLRHIKL
Turning to B14, the “log2 fold change of degron read counts” value was 3.07 under setting [1], 3.66 under setting [2], 2.49 under setting [3] and 1.8 (compound: thalidomide).
